Consider nine molecules from the supplement of paper PMC10720658.

± gives the standard deviation of the averaged measurements.

The test system of the assay is AEK1 (Tb927.3.2440). The assay can be described thus: percent reduction in TR-FRET probe signal relative to DMSO control; higher = stronger displacement of ATP-site probe (binding). Particulars: 1 µM; incubation time 1 h.
For the molecule `O=C1NC(=O)/C(=C/c2ccc3c(c2)OC(F)(F)O3)S1`, the “percent reduction in TR-FRET probe signal” value (“percent reduction” below) was -3.7 ± 5.9%.

Take `COc1cc2nccc(Oc3ccc(NC(=O)C4(C(=O)Nc5ccc(F)cc5)CC4)cc3)c2cc1OC`: the “percent reduction” value is -3.97 ± 6.1%.

Take `Cn1c(Nc2ccc(C(F)(F)F)cc2)nc2cc(Oc3ccnc(-c4ncc(C(F)(F)F)[nH]4)c3)ccc21`: the “percent reduction” value came to 34 ± 20%.

Consider `CNCc1ccc(-c2cc(-c3nc(-c4ccc(S(=O)(=O)C(C)C)cc4)cnc3N)on2)cc1`, for which the “percent reduction” value amounted to 0.147 ± 8.7%.

Turning to `COc1cc(C(=O)NC2CCN(C)CC2)ccc1Nc1ncc2c(n1)N(C1CCCC1)CC(F)(F)C(=O)N2C`, the “percent reduction” value was -5 ± 7%.

Consider `Cl.Cl.NC1(c2ccc(-c3nc4ccn5c(=O)[nH]nc5c4cc3-c3ccccc3)cc2)CCC1`, for which the “percent reduction” value was -1.31 ± 6.8%.

In the case of `Cc1c(NC(=O)c2ccc(C(C)(C)C)cc2)cccc1-c1cn(C)c(=O)c(Nc2ccc(C(=O)N3CCOCC3)cc2)n1`, the “percent reduction” value is -8 ± 7.8%.

As for `FC(F)(F)c1ccc(/C=C/c2nc(COc3ccc(CCCCn4ccnn4)cc3)co2)cc1` [Mubritinib (TAK 165)], the “percent reduction” value came to 0.627 ± 0.93%.

On to `O=c1sn(-c2cccc3ccccc23)c(=O)n1Cc1ccccc1` [Tideglusib], for which the “percent reduction” value is -35 ± 6.7%.
